35 compounds from PubChem BioAssay can be followed below.

SMILES strings stand for the structures.

The target in the first test is Left-right determination factor 2 (Homo sapiens) (UniProt O00292). Briefly: small molecules binding LEFTY2 protein – biochemical, small-molecule microarray, 635 nm fluorescence scan, primary screen (AID 1110). The following applies: higher = more signal.
Chain of Left-right determination factor 2 (Homo sapiens) (O00292 whole entry, looked up): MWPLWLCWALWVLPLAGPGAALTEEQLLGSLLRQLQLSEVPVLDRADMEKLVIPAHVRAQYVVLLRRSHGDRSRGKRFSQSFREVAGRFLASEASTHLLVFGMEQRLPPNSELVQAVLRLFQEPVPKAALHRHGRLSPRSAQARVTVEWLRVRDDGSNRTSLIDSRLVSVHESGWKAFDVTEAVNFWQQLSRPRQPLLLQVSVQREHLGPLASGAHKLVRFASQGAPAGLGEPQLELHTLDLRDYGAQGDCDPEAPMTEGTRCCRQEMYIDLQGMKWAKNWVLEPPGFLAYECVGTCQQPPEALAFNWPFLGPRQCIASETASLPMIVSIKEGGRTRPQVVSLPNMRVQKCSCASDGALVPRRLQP
In the case of `COCCCNC(=O)[C@@]1(Sc2ccc(C)cc2)CC(=O)N(C2Cc3ccccc3C2)[C@@H]1c1ccc(CO)cc1I`, the composite z-score was -1.31.
For the compound `C=CC[C@]1(C(=O)N(C)C)N=C(c2ccc(OCCCO)cc2)O[C@H]1c1ccccc1N=[N+]=[N-]`, the composite z-score was -0.406.
Regarding `CCOC(=O)C1=CC[C@@H](c2ccccc2C(F)(F)F)N(S(=O)(=O)c2ccc(C)cc2)C1`, the composite z-score worked out at 0.613.
The compound `CC(C)C(O)C1C=CC2C(=O)N(C)C(=O)C2N1N(c1ccccc1)c1ccccc1` (stereo not drawn) registered a composite z-score of 0.0172.
As to `CCOC(=O)C1=CC[C@@H](c2ccc([N+](=O)[O-])cc2)N(S(=O)(=O)c2ccc(C)cc2)[C@H]1c1ccccc1`, the composite z-score is 0.995.
Consider `[N-]=[N+]=NCc1ccccc1C[C@@]1(C(=O)N2CCCCC2)N=C(c2ccc(OCCCO)cc2)O[C@@H]1c1ccccc1N=[N+]=[N-]`, for which the composite z-score was -0.0573.
Regarding `C=C(/C(=C/C[C@@H](OC(=O)c1ccncc1)c1ccccc1OCCO)c1cc(C(=O)OC)ccc1OC)C(C)C`, the composite z-score worked out at 0.788.
Compound `COCCOC(=O)N1C(=O)[C@@]2(c3cc(C#CC4(O)CCCCCC4)ccc31)[C@H](C(N)=O)[C@H]1C(=O)O[C@H](c3ccccc3)[C@H](c3ccccc3)N1[C@@H]2c1ccc(O)cc1` gave a composite z-score of 0.556.

The target of the next test is Calmodulin-1 (Homo sapiens) (UniProt P0DP23). Briefly: small molecules binding calmodulin-1 with EGTA – biochemical, small-molecule microarray, Cy5-labelled CALM1, profiling panel (AID 1111).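 Note: labelled calmodulin applied in Tris saline Tween buffer holding calcium plus EGTA and DTT.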 The following applies: Cy5-CALM1 binding fluorescence, higher = more signal.
On to `COC(=O)[C@@]1(Cc2ccccc2)[C@H]2c3cc(C(=O)N4CCCC4)[nH]c3C[C@H]2CN1C(=O)c1ccccc1`, for which the composite z-score came out at 0.677.
`O=C(O)[C@H](Cc1ccccc1)n1cc(-c2ccccn2)nn1` yielded a composite z-score of 0.429.
`O=C1O[C@@H](c2ccccc2)[C@@H](c2ccccc2)N2[C@@H](c3ccccc3OCCO)[C@]3(C(=O)Nc4ccc(C#CCCO)cc43)[C@@H](C(=O)N3CCN(c4ncccn4)CC3)[C@H]12`: the composite z-score came to 1.15.
Still for that read-out and setting: the same measure for `COc1ccc([Si](C)(C)[C@@H]2[C@@H](CCO)O[C@]3(C(=O)N(Cc4cccc(N5C(=O)c6ccccc6Oc6ccccc65)c4)c4ccccc43)[C@H]2C)cc1`: 0.949; for `CN(C)CCCN1C(=O)[C@@]2(c3ccc([N+](=O)[O-])cc3)CC(=O)N(CC34CC5CC(CC(C5)C3)C4)[C@@H]2c2ccc(CO)cc21`: -0.301.
For the compound `C[C@]12C(=O)N(CCCCCCO)[C@@H]3C(=O)N(c4ccc(Cl)cc4)CC=CC31O[C@@H]1/C=C\CCCOC(=O)C12` (stereo partly drawn), the composite z-score is -0.821.
Consider `CC1CC/C=C\[C@H]2OC34C=CCN(c5ccc6ccccc6c5)C(=O)[C@H]3N(C(CO)C(C)C)C(=O)[C@@H]4C2C(=O)O1` (stereo partly drawn), for which the composite z-score was -0.822.
In the case of `O=C1O[C@@H](c2ccccc2)[C@@H](c2ccccc2)N2[C@@H](c3ccc(O)cc3)[C@]3(C(=O)Nc4ccc(C#CC5=CCCCC5)cc43)[C@@H](C(=O)N3CCN(c4ncccn4)CC3)[C@H]12`, the composite z-score is 1.19.
`C[C@H]1ON(c2ccc(C(=O)OC(C)(C)C)cc2)[C@@H](c2ccc(O)cc2)[C@@H]1C(=O)N1C(=O)OC[C@@H]1c1ccccc1` came in with a composite z-score of 0.403.
The compound `CCOC(=O)C[C@H]1[C@H](OC(=O)Cc2ccc3c(c2)OCO3)[C@@H](NC(=O)C2CCCCC2)c2cc(OCCCO)ccc2N1C(=O)c1ccc2ccccc2n1` had a composite z-score of 0.0105.
The compound `CN1C(=O)C2C=CC(C(O)c3c(F)cccc3Cl)N(Nc3ccccc3)C2C1=O` (stereo not drawn) returned a composite z-score of 1.45.
For the compound `COCCCNC(=O)[C@]1(Cc2ccccc2CN=[N+]=[N-])N=C(c2ccc(OCCCO)cc2)O[C@@H]1c1ccccc1`, the composite z-score was 0.486.
For `[N-]=[N+]=NCc1ccccc1C[C@@]1(C(N)=O)N=C(c2ccc(OCCCO)cc2)O[C@@H]1c1ccccc1CN=[N+]=[N-]`, the composite z-score was 1.37.
Consider `COC(=O)[C@@]1(Cc2ccc(OC)cc2)[C@H]2c3cc(C(=O)N4CCCC4)n(CCc4cc5ccccc5[nH]4)c3C[C@H]2CN1C(=O)c1ccccc1`, for which the composite z-score came to 2.44.
Turning to `COCCOC(=O)N1C(=O)[C@@]2(c3cc(C#Cc4ccc(OC)cc4)ccc31)[C@H](C(=O)NC[C@H](O)c1ccccc1)[C@H]1C(=O)O[C@H](c3ccccc3)[C@H](c3ccccc3)N1[C@@H]2c1ccc(O)cc1`, the composite z-score came out at 0.0624.
In turn, `C=CC[C@@]12N=C(c3ccc(OCCCO)cc3)O[C@@H]1c1ccccc1N(CCS(=O)(=O)c1ccccc1)C2=O` gave a composite z-score of 1.69.
For the compound `C=CCN1C(=O)[C@]2(CC=C)N=C(c3ccc(OCCCO)cc3)O[C@@H]2c2ccccc21`, the composite z-score came to 1.94.
Take `Cc1ccc(S[C@]2(C(=O)NCC(C)C)CC(=O)N(Cc3ccccc3Cl)[C@@H]2c2ccc(CO)cc2I)cc1`: the composite z-score is -0.363.
In turn, `COc1ccccc1CN1C(=O)c2ccccc2[C@](Cc2ccccc2I)(C(=O)NC(C)C)[C@@H]1c1ccc(CO)cc1` gave a composite z-score of 0.704.
Consider `CCOc1cc(C(O)C2C=CC3C(=O)N(C4CCCCC4)C(=O)C3N2Nc2ccc(OC)cc2)ccc1O` (stereo not drawn), for which the composite z-score came to 1.13.
For the compound `COCCOC(=O)N1C(=O)[C@@]2(c3cc(C#Cc4ccc(OC)cc4)ccc31)[C@H](C(=O)N1CCCCCCC1)[C@H]1C(=O)O[C@H](c3ccccc3)[C@H](c3ccccc3)N1[C@@H]2c1ccc(O)cc1`, the composite z-score was 0.172.
Still for that read-out and setting: next, `C=C(C(=O)CC[C@H](OC(=O)c1cccnc1)c1ccc(CO)o1)C(C)C`: 0.627; `COC(=O)[C@H](Cc1ccccc1)N1CC(/C=C/C2CC2)=C[C@@H]1[C@@H](O)Cc1ccccc1`: 0.48; `COC(=O)[C@@]1(Cc2ccc(OC)cc2)[C@H]2c3cc(C(=O)N(C)C)n(Cc4nc5ccccc5[nH]4)c3C[C@H]2CN1C(=O)c1ccccc1`: 2.08.
For the compound `CN(C)C(=O)[C@]1(CCC(=O)OC(C)(C)C)N=C(c2ccc(OCCCO)cc2)O[C@@H]1c1ccccc1`, the composite z-score turned out to be 0.989.
With `COCCOC(=O)N1C(=O)[C@@]2(c3cc(C#CC4(O)CCCCCC4)ccc31)[C@H](C(N)=O)[C@H]1C(=O)O[C@H](c3ccccc3)[C@H](c3ccccc3)N1[C@@H]2c1ccccc1OCCO`, the composite z-score was -0.0545.
Still for that read-out and setting: next, `Cc1ccc(S[C@]2(C(=O)NCC(F)(F)F)CC(=O)N(Cc3ccccc3)[C@@H]2c2ccc(CO)cc2)cc1`: -0.23; `COCCCNC(=O)[C@@]1(Sc2ccc(C)cc2)CC(=O)N(C2Cc3ccccc3C2)[C@@H]1c1ccc(CO)cc1I`: -0.176; `C=CC[C@]1(C(=O)N(C)C)N=C(c2ccc(OCCCO)cc2)O[C@H]1c1ccccc1N=[N+]=[N-]`: 2.27.
The same measure, in the same setting: next, `CCOC(=O)C1=CC[C@@H](c2ccccc2C(F)(F)F)N(S(=O)(=O)c2ccc(C)cc2)C1`: 2.07.
Turning to `CC(C)C(O)C1C=CC2C(=O)N(C)C(=O)C2N1N(c1ccccc1)c1ccccc1` (stereo not drawn), the composite z-score was found to be 0.107.
For `CCOC(=O)C1=CC[C@@H](c2ccc([N+](=O)[O-])cc2)N(S(=O)(=O)c2ccc(C)cc2)[C@H]1c1ccccc1`, the composite z-score was found to be 0.455.
Still for that read-out and setting: next, `[N-]=[N+]=NCc1ccccc1C[C@@]1(C(=O)N2CCCCC2)N=C(c2ccc(OCCCO)cc2)O[C@@H]1c1ccccc1N=[N+]=[N-]`: 1.43; `C=C(/C(=C/C[C@@H](OC(=O)c1ccncc1)c1ccccc1OCCO)c1cc(C(=O)OC)ccc1OC)C(C)C`: 0.455; `COCCOC(=O)N1C(=O)[C@@]2(c3cc(C#CC4(O)CCCCCC4)ccc31)[C@H](C(N)=O)[C@H]1C(=O)O[C@H](c3ccccc3)[C@H](c3ccccc3)N1[C@@H]2c1ccc(O)cc1`: 0.36.
